In the library only some 31% were active in any assay of this set; here they are far more common.
CYP2C19 inh – inhibitors of human CYP2C19. CYP2C19 Supersomes, luciferin-H EGE luminescence, 30 min. inhibition, % at 5 µM. 96,000 tested, 21% active. AID 778;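 active means CYP2C19 inhibition above a set limit at 5 µM in the primary screen, cut at about 50% in these data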;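 further: plate controls were negative control wells for no effect and 2.5 mM tranylcypromine positive control for full effect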
CYP2C9 activ – increases human cytochrome P450 2C9 activity; P11712; recombinant CYP2C9, luciferin-H conversion, luminescence; hits give high values; factor 1 = untreated enzyme, 0 = blocked; activation factor at 5 µM; 96,000 tested, 1.4% active;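 active means activation factor of 2 or more for CYP2C9 at a 5 µM dose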;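 further: 0 = sulfaphenazole-blocked wells and 1 = vehicle-only wells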
Target sequence (P11712 whole entry, looked up): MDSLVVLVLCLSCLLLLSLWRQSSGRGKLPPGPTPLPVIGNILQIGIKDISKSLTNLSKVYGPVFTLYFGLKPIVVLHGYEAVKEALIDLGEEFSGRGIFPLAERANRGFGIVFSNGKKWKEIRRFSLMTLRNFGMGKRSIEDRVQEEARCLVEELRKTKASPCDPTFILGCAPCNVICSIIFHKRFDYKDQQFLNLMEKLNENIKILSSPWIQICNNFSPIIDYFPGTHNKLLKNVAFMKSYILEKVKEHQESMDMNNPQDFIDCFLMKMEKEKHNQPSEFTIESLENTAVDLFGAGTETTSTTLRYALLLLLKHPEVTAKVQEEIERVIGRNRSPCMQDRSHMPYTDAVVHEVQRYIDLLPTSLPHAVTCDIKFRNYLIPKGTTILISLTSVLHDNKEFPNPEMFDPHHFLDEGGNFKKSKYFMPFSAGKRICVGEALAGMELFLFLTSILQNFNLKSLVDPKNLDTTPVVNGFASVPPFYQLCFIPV
CYP2C9 inh – blocks human cytochrome P450 2C9. P11712. CYP2C9 Supersomes, luciferin-H conversion, luminescence. inhibition, % at 5 µM. 96,000 tested, 20% active;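 active means blocking of liver enzyme CYP2C9 beyond about 50% at 5 µM, limit read from the data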
CYP2C19 activ – activators of human cytochrome P450 2C19; P33261; recombinant CYP2C19, luciferin-H EGE luminescence; hits give high values; 0 = fully inhibited enzyme, 1 = untreated enzyme; activation factor at 5 µM; 96,000 tested, under 10 active; AID 1025;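 active means activation factor of at least 2 at 5 µM in the primary screen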;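 further: 0 = wells with 2.5 mM tranylcypromine and 1 = vehicle-only wells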
Starred values were filed as active, the others as inactive.

SMILES	CYP2C19 inh	CYP2C9 activ	CYP2C9 inh	CYP2C19 activ
O=C1c2[nH]nc(-c3ccccc3O)c2C(c2cccc(Cl)c2)N1CC1CCCO1 (stereo not given)	70*	0.1	88*	0.3
CCOC(=O)C(NC(=O)c1ccccc1OCC)(Nc1ncccn1)C(F)(F)F (stereo not given)	30	0.9	11	0.7
Cc1ccccc1N(CC(=O)N1CCN(c2ccccc2)CC1)S(C)(=O)=O	-7	0.9	10	1.1
CCCNC(=O)N1CCN(S(=O)(=O)c2ccc(C)cc2)CC1	9	1.1	-6	0.9
CCN(CC)CCCN(Cc1cc2cc3c(cc2[nH]c1=O)OCO3)C(=O)Nc1ccccc1OC	10	1	0	0.9
Cc1ccc(-c2ccc(/C=N/NC(=S)Nc3ccccc3)o2)cc1[N+](=O)[O-]	65*	0.5	53*	0.3
Cc1cc(=O)oc(C)c1C(=O)Nc1cccc2ccccc12	38	1.1	-11	0.6
CCOC(=O)c1c(C)[nH]c(C)c1C(=O)COC(=O)C1CCCN1S(=O)(=O)c1ccccc1F (stereo not given)	100*	0.1	95*	0
CC(C)NC(=O)CN1CCN(c2ncccn2)CC1	10	0.9	8	0.9
COc1ccccc1N(C(=O)NCc1ccccc1)C1=NCC(C)S1 (stereo not given)	47	0.4	57*	0.5
CC(C)(C)c1cc(C(=O)N/N=C/c2ccc(F)cc2)n(-c2ccccc2)n1	44	0.4	65*	0.6
CCOC(=O)Nc1oc2ccccc2c(=O)c1CN1CCOCC1	1	0.9	12	1
CC(=O)Nc1ccc(C(=O)OCc2ccc(Cl)cc2)cc1	63*	0.2	75*	0.4
CC(=O)c1cccc(N(CC(=O)O)S(C)(=O)=O)c1	-6	1.1	-9	1.1
Cc1ccc(CN2CCN(c3ccccn3)CC2)s1	90*	0.5	50*	0.1
O=c1cc(CSc2nnnn2-c2ccccc2)nc(Nc2ccc(F)cc2)[nH]1	-4	0.9	15	1
CCOC(=O)c1c(NC(=O)CN(C)C)sc(C(=O)N(CC)CC)c1C	30	0.6	38	0.7
COC(=O)/C=C1\S/C(=N/NC(=O)c2ccccc2)NC1=O	7	0.2	81*	0.9
c1ccc(-n2ncc3c(N4CCN(c5ccccn5)CC4)nc(N4CCCCCC4)nc32)cc1	18	0.7	27	0.8
CCN1CCN(/C=N/c2nc(C)cs2)CC1	-2	1.1	-10	1
O=C(c1ccccc1)c1ccc2nc[nH]c2c1	57*	0.6	40	0.4
COc1cccc(C(=O)Nc2nnc(-c3cccs3)s2)c1	30	0.3	70*	0.7
COc1cc(NC(=O)CN2c3ccccc3CC2C)cc(OC)c1OC (stereo not given)	69*	0.2	81*	0.3
O=C(c1cccc(S(=O)(=O)N2CCCC2)c1)N1CCN(c2ccccc2)CC1	67*	0.6	43	0.3
CCC(C)n1c(SC(C)C#N)nc2ccccc2c1=O (stereo not given)	48	0.3	70*	0.5
SMILES	CYP2C19 inh	CYP2C9 activ	CYP2C9 inh	CYP2C19 activ
O=C(Nc1ccc(N2CCN(Cc3ccccc3)CC2)cc1)c1ncn[nH]1	-1	1.1	-7	1
CCOc1ccccc1NC(=S)NCc1ccco1	87*	1.3	-31	0.1
N#CC1=C(Nc2ccccc2)SC=C(c2ccc(Cl)c(Cl)c2)N=C1N1CCOCC1	1	0.8	22	1
CCOc1cc(C(=O)OCC(=O)NCc2ccco2)cc(OCC)c1OCC	58*	0.4	57*	0.4
O=[N+]([O-])c1ccc(Sc2ccc(Cl)c(Cl)c2)nc1	6	1	-2	0.9
COc1ccc(NC(=O)COC(=O)c2c3c(nc4ccccc24)CCCC3)cc1Cl	30	0.7	25	0.7
O=S(=O)(c1ccccc1)N1CCN(Cc2ccccc2C(F)(F)F)CC1	94*	0.2	83*	0.1
O=C(C1=C(O)C(=O)N(CCN2CCOCC2)C1c1ccncc1)c1ccco1 (stereo not given)	-11	1	2	1.1
Cn1nc(C(=O)OCCN2C(=O)c3ccccc3C2=O)c2ccccc2c1=O	43	0.5	48	0.6
O=C(COC(=O)c1ccc[nH]c1=O)NC1CCCC1	2	1	1	1
C=CCn1c(SCC(=O)c2cccs2)nc2sc(CC)cc2c1=O	-2	0.7	25	1
Cc1cc(C)c(C)c(S(=O)(=O)N2CCC(C(=O)OCC(=O)N3c4ccccc4NC(=O)C3(C)C)CC2)c1C	70*	1.6	-60	0.3
N#Cc1nc(COc2ccccc2)oc1N1CCCC1	88*	0.7	31	0.1
Cc1cc(N=Cc2c(O)n(-c3ccc4c(c3)OCO4)c(=O)c3ccccc23)ccn1	55*	0.4	60*	0.4
Brc1c(CSc2nncn2-c2ccccc2)nc2ncccn12	21	1.1	-6	0.8
CCC(C)[C@H](N)c1nnc(SCC(=O)c2ccc(Cl)cc2)o1 (stereo not given in full)	100*	0.3	71*	0
CC(C)(C)OC(=O)CN1C(=O)C(Sc2n[nH]c(-c3ccccc3)n2)CCc2ccccc21 (stereo not given)	69*	0.4	55*	0.3
CC(C)n1cc(C(=O)c2cc(Br)ccc2O)cc(C#N)c1=O	98*	0.1	88*	0
Cc1cc2n(n1)C(c1ccco1)Nc1ccccc1-2 (stereo not given)	16	0.8	18	0.8
O=C1Nc2ccc(Br)cc2C1=Nc1ccc(-c2nnc3n2CCCCC3)cc1	-30	1.4	-39	1.3
COc1ccc(Nc2nnc(SCc3cc([N+](=O)[O-])cc4c3OCOC4)s2)cc1	37	0.1	94*	0.6
O=C(CSc1nc(Nc2ccccc2)nc(N2CCOCC2)n1)Nc1ccc([N+](=O)[O-])cc1	53*	0.2	77*	0.5
CCOC(=O)c1sc(NC(=O)CSc2nccc(C)n2)c(C#N)c1C	10	0.8	24	0.9
OCCNc1ncnc2c1ncn2Cc1ccccc1	33	1	4	0.7
O=C(N/N=C\c1ccccc1)c1sccc1-n1cccc1	33	0.7	34	0.7
SMILES	CYP2C19 inh	CYP2C9 activ	CYP2C9 inh	CYP2C19 activ
CCN(CCCNC(=O)CCNC(=O)Cn1cnc2ccccc2c1=O)c1ccccc1	1	0.6	40	1
CCn1cc(Br)c(C(=O)N2CCN(c3ccccc3)CC2)n1	85*	2.1*	-112	0.2
O=C(NCc1ccco1)c1cc2ccc(O)cc2oc1=O	97*	0.1	93*	0
O=C(C(Cc1ccccc1)n1cccc1)N1CCN(Cc2ccccc2)CC1 (stereo not given)	23	0.4	62*	0.8
O=C(Nc1ccc2c(c1)OCO2)C1CCCCN1S(=O)(=O)c1ccccc1 (stereo not given)	98*	0.4	64*	0
O=C(NC1CC1)C1C2C3C4CC5C3C5C4C12 (stereo not given)	-2	1	-4	1
CSc1nc(C)c2c(n1)N(c1ccc(C(F)(F)F)cc1)CC2	21	0.9	9	0.8
CCOc1ccc2nc(-c3ccccc3)[nH]c2c1	26	0.9	12	0.7
COc1ccc(CONS(=O)(=O)c2ccc(NC(C)=O)cc2)cc1Cl	53*	1	-4	0.5
O=C(O)Cn1nc(-c2ccccc2)c2ccccc2c1=O	9	1	-1	0.9
COCCNC(=O)Cn1c(=O)n(Cc2ccco2)c(=O)c2ccccc21	13	1	-3	0.9

Screens as filed in PubChem.
